According to PubChem BioAssay:

assay: compound effects on multiple myeloma cell viability – MM1S, calcein-AM fluorescence, 48 h, basal, profiling panel (AID 1165); settings: higher = more signal;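 note: viability of MM1S multiple myeloma cells under basal unstimulated conditions; test concentration not given here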

Row | SMILES | z-score
1 | COc1ccc(C#Cc2ccc3c(c2)[C@]2(C(=O)N3)[C@H](C(N)=O)[C@H]3C(=O)O[C@H](c4ccccc4)[C@H](c4ccccc4)N3[C@@H]2c2ccc(O)cc2)cc1 | -3.29
2 | COc1ccc([Si](C)(C)[C@@H]2[C@@H](CCO)O[C@]3(C(=O)N(Cc4ccc(N5C(=O)c6ccccc6Oc6ccccc65)cc4)c4ccccc43)[C@H]2C)cc1 | -2.31
3 | NC(=O)NCC#Cc1ccc2c(c1)[C@]1(C(=O)N2)[C@H](c2ccc(O)cc2)N2[C@H](c3ccccc3)[C@H](c3ccccc3)OC(=O)[C@H]2[C@@H]1C(=O)NC[C@H](O)c1ccccc1 | -0.106
4 | CO[C@H]1O[C@H](CO)[C@@H](OC(=O)c2ccc(Br)cc2)[C@@H]2OC(=O)[C@H](Cc3cccc(Br)c3)C/C=C/C[C@@H](Cc3cccc(Br)c3)C(=O)O[C@@H]12 | -1.82
5 | CO[C@H]1O[C@H](CO)[C@@H](OC(=O)Nc2cccc(F)c2)[C@H](OC(=O)Nc2ccc3c(c2)OCO3)[C@H]1OC(=O)Nc1ccc2c(c1)OCO2 | -1.17
6 | CC(C)C[C@H]1NC(=O)[C@H](C)NC(=O)[C@@]23C(=O)N[C@@H](Cc4ccccc4)C2[C@H](C)[C@@]2(C)O[C@H]2C3/C=C/C/C=C\CNC1=O (some centres undefined) | -0.36
7 | Cc1ccc(C(C)CC(O)C2C=CC3C(=O)N(Cc4ccccc4)C(=O)C3N2n2cnnc2)o1 (centres undefined) | -0.427
8 | COCCCNC(=O)[C@@]1(Cc2ccccc2)COC(c2ccc(OCCCO)cc2)=N1 | -0.35
9 | O=C1c2ccccc2[C@](Cc2ccccc2I)(C(=O)NC2CC2)[C@H](c2ccc(CO)cc2)N1Cc1ccccc1Cl | -1.39
10 | CCOC(=O)C[C@H]1[C@H](OC(=O)Cc2ccc3c(c2)OCO3)[C@@H](NC(=O)c2ccccc2)c2cc(OCCCO)ccc2N1C(=O)c1ccccc1 | -0.266
11 | CCOC(=O)C1=CC[C@@H](c2ccc(N(CC)CC)cc2)N(S(=O)(=O)c2ccc(C)cc2)[C@H]1c1ccc([N+](=O)[O-])cc1 | -0.0595
12 | COC(=O)C(CC#Cc1ccc2c(c1)[C@]1(C(=O)N2)[C@H](C(=O)N2CCc3cc(OC)c(OC)cc3C2)[C@H]2C(=O)O[C@H](c3ccccc3)[C@H](c3ccccc3)N2[C@@H]1c1ccc(OCCO)cc1)C(=O)OC | 0.783
13 | CC(C)N1C(=O)c2ccccc2[C@](C)(C(=O)O)[C@@H]1c1ccc(CO)cc1 | 0.0364
14 | C=CCC(OC(C)=O)[C@@H]1[C@@H](N(Cc2ccc(-c3ccccc3)cc2)C(=O)c2cccc3ccccc23)c2cc(OCCCO)ccc2N1C(=O)c1ccc2ccccc2n1 (some centres undefined) | -0.318
15 | [N-]=[N+]=Nc1ccccc1[C@H]1OC(c2ccc(OCCCO)cc2)=N[C@@]1(Cc1ccccc1)C(=O)NCc1ccccc1 | -1.04
16 | COCCCNC(=O)[C@]1(CCS(=O)(=O)c2ccccc2)N=C(c2ccc(OCCCO)cc2)O[C@@H]1c1ccccc1 | -0.223
17 | NC(=O)NCC#Cc1ccc2c(c1)[C@]1(C(=O)N2)[C@H](c2ccc(OCCO)cc2)N2[C@H](c3ccccc3)[C@H](c3ccccc3)OC(=O)[C@H]2[C@@H]1C(=O)N1CCCCCCC1 | 0.135
18 | O=C1C[C@@](C(=O)O)(c2ccc([N+](=O)[O-])cc2)[C@@H](c2ccc(CO)cc2)N1CC12CC3CC(CC(C3)C1)C2 | -1.49
19 | O=C1C[C@@](C(=O)NCc2ccccc2)(c2ccc([N+](=O)[O-])cc2)[C@@H](c2ccc(CO)cc2I)N1C1CCCCC1 | -1.6
20 | COc1cccc(C[C@H]2C[C@@H](CO[Si](C(C)C)(C(C)C)C(C)C)N3C(=O)[C@]4(C(C)=O)O[C@]23[C@H]2C(=O)N(C)C(=O)[C@H]24)c1 | -2.93
21 | COCC(=C=CC[C@@H](O)c1ccccc1OCCO)C[C@@H](O)COCc1ccccc1 | 0.338
22 | COC(=O)C(CC#Cc1ccc2c(c1)[C@]1(C(=O)N2)[C@H](C(=O)N2CCc3cc(OC)c(OC)cc3C2)[C@H]2C(=O)O[C@H](c3ccccc3)[C@H](c3ccccc3)N2[C@@H]1c1ccc(O)cc1)C(=O)OC | -0.993
23 | CN1C(=O)C2C=CC(C(O)COCc3ccccc3)N(Nc3ccccc3)C2C1=O (centres undefined) | 0.225
24 | Cc1ccccc1C(O)C1C=CC2C(=O)N(Cc3ccccc3)C(=O)C2N1n1cnnc1 (centres undefined) | -0.742
